Assay outcomes deposited in PubChem BioAssay by National Center for Advancing Translational Sciences (NCATS).
The list is not random: actives were taken first. Their share in the collection is about 12%.
BAZ2B block: inhibitors of human BAZ2B bromodomain. Q9UIF8. AlphaScreen BAZ2B-H3K14Ac peptide displacement. Potency, µM (highest dose often 114 µM), without a hit: top-dose activity change, negative = inhibition, hits mostly inhibitors. 360,000 compounds, 4.4% hits; note: % is set by controls: 0 for no effect and ±100 for the full control effect; nearly all actives have a fitted effect of over 60% in size
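Compounds, titrated to a top concentration of 110 uM, were incubated 30 min at room temperature with preformed BAZ2B/acetyl-K14 H3 peptide complex (50 nM each). Proximity signal was measured by AlphaScreen after 20 min with beads.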
Sfp PPTase inh: Sfp phosphopantetheinyl transferase inhibition; Q9F4F7; Biochemical Sfp PPTase activity, qHTS; Potency, µM, for the others: largest response in the series, negative = inhibition, usual class: inhibitors; 310,000 compounds, 3.5% hits;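 note: the enzyme is Sfp with the accession as filed and its product quenches rhodamine fluorescence; 0% = enzyme reaction without inhibitor and -100% = no enzyme wells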
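Sfp 15 nM + cpd, 15 min RT; start w/ rhodamine-CoA 5 uM, BHQ-2-YbbR 12.5 uM (final); 50 mM Hepes pH 7.6, 10 mM MgCl2, 0.01% NP-40, 0.01% BSA; read 525/598 nm at 0 and 30 min.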
PLK1 PBD inh: PLK1 (human) polo-box domain binding inhibition; Plk1 PBD binding of FITC phosphopeptide, fluorescence polarization; AID 720504; Potency, µM, for inactives: max response, negative = inhibition, actives largely listed as inhibitors; 360,000 compounds, 2.8% hits; note: series mostly up to about 57 µM; % is set by controls: 0 for no effect and ±100 for the full control effect; nearly all actives have a fitted effect of over 65% in size
HP1b binding inh: HP1-beta chromodomain-methylated histone interaction inhibition; AID 540317; 390,000 compounds, 0.56% hits; Potency, µM (series often up to 114 µM), inactives show top-dose activity change, negative = inhibition, actives largely listed as inhibitors; P83916; AlphaScreen HP1-beta / biotin-H3K9me3 peptide binding; note: nearly all actives have a fitted effect of over 70% in size
Target sequence (P83916 whole entry, looked up): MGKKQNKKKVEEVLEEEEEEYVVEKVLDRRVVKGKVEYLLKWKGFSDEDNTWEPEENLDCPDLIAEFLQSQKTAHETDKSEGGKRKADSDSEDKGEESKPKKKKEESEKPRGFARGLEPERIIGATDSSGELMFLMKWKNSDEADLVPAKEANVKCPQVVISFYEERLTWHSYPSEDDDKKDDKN
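Compound inhibition of the preformed complex between 50 nM HP1-beta and 50 nM biotinylated H3K9me3 peptide was read by AlphaScreen. Buffer was PBS pH 7.4 with 0.01% Tween-20. Incubations ran 30 min at room temperature, with 10 ug/mL donor/acceptor beads.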
JMJD2A Tudor inh: inhibitors of human JMJD2A Tudor domain. O75164. AlphaScreen JMJD2A-Tudor / H3K4me3 peptide binding. Potency, µM (titrated, usually from 114 µM), inactives show at the top dose activity change, negative = inhibition, hits mostly inhibitors. 390,000 compounds, 4.4% hits; note: % is set by controls: 0 for no effect and ±100 for the full control effect; nearly all actives have a fitted effect of over 50% in size
G9a block: blocks human histone lysine methyltransferase G9a | 350,000 compounds, 8.8% hits | G9a H3K9 monomethylation, AlphaScreen, 2 h | Q96KQ7 | Potency, µM (titrated, usually from 102 µM), for the others: at the highest dose activity, negative = inhibition, most hits filed as inhibitors; note: % is set by controls: 0 for no effect and ±100 for the full control effect; nearly all actives have a fitted effect of over 75% in size
Target sequence (Q96KQ7 913-1193 limits assumed): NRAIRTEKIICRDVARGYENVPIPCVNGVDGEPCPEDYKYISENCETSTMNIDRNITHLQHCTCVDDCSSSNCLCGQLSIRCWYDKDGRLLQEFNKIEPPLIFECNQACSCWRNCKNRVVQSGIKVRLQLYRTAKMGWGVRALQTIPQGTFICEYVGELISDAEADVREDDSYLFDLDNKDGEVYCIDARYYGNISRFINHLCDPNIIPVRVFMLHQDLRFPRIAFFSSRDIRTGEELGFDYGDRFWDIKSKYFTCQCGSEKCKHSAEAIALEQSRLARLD
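Readings reflect AlphaScreen signal from monomethyl-H3K9 antibody detection. HMT at 20 nM; substrate b-H3K9 500 nM; cofactor SAM 20 uM; 2 h RT reaction; compounds tested as titrations in qHTS with 15 min preincubation.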
Starred values were filed as active, the others as inactive; ! = not active in a repeat; [ ] = dose if it differs, or a comment. Calls come from the whole dose curve; as a rule, active = well fitted curve in the direction sought with a large enough effect; inconclusive = small, poorly fitted or top-dose-only effect, or another doubt; inactive = no such curve, though single readings can be large; an effect the other way counts as inactive or inconclusive. Potency is the fitted concentration of half-maximal effect.

Screening CN(C)c1cccc2c1c(NS(=O)(=O)c1cn(C)cn1)nn2C returned BAZ2B block -19%, Sfp PPTase inh 32µM*, PLK1 PBD inh -16%, HP1b binding inh 51%, JMJD2A Tudor inh 0% and G9a block 8.9µM*.
For COc1ccccc1NC(=O)C(=O)NCC(c1ccco1)N1CCc2ccccc21 (stereo unspecified) the results were BAZ2B block -11%, PLK1 PBD inh -3%, HP1b binding inh -7%, JMJD2A Tudor inh -34% and G9a block inconclusive.
For Cc1ccccc1CN1CCC(N2CCC(C(=O)NCC3CCCO3)CC2)CC1 (stereo unspecified) the results were BAZ2B block -2%, Sfp PPTase inh 12%, PLK1 PBD inh -10%, HP1b binding inh 16%, JMJD2A Tudor inh -20% and G9a block -18%.
Screening O=[N+]([O-])c1ccc(NC(c2ccccc2)c2ccc3cccnc3c2O)cc1 (stereo unspecified) returned PLK1 PBD inh -1%, HP1b binding inh -13%[57 µM] and JMJD2A Tudor inh inconclusive.
For Brc1cccc(OCCN2CCCCC2)c1 the results were BAZ2B block inconclusive, Sfp PPTase inh inconclusive, PLK1 PBD inh 1%, HP1b binding inh inconclusive, JMJD2A Tudor inh 20µM* and G9a block 7.1µM*.
`S=c1[nH]cc(-c2ccc(Cl)cc2)n1Cc1ccccc1` gave BAZ2B block -10%, Sfp PPTase inh -6%, PLK1 PBD inh -16%, HP1b binding inh 71%, JMJD2A Tudor inh -2%[11.4 µM] and G9a block inconclusive.
Screening COC(=O)c1cc2c(n(Cc3ccccc3)c1=O)CCCC2=O returned PLK1 PBD inh -1%, HP1b binding inh 28% and JMJD2A Tudor inh -8%.
For Cc1ccc(C(=O)C2=C(O)C(=O)N(CCCN3CCOCC3)C23C(=O)N(C)c2ccccc23)o1 (stereo unspecified) the results were BAZ2B block 1%, Sfp PPTase inh 8%, PLK1 PBD inh -4%, HP1b binding inh 49%, JMJD2A Tudor inh -7% and G9a block inconclusive.
N#C/C(C(=O)NCc1ccco1)=C1/SC(Cc2ccc(Cl)cc2)C(=O)N1c1ccccc1 (stereo unspecified) was read as BAZ2B block 11%, Sfp PPTase inh 40µM*, PLK1 PBD inh -3%, HP1b binding inh -6%, JMJD2A Tudor inh -21% and G9a block -16%[59 µM].
For Cc1cc(C)cc(N2C(=O)CC(Sc3ccccc3C(=O)O)C2=O)c1 (stereo unspecified) the results were BAZ2B block -12%, Sfp PPTase inh 56µM*, PLK1 PBD inh -19%, HP1b binding inh 40%, JMJD2A Tudor inh inconclusive and G9a block inconclusive.
O=C1C=CC2(OCCCO2)C(Br)=C1 was read as Sfp PPTase inh 13%.
`Nc1nc(C(=O)N2CCOCC2)nn1C(=O)c1ccc(Cl)cc1` gave BAZ2B block -18%, Sfp PPTase inh 5%, PLK1 PBD inh inconclusive, HP1b binding inh 70%, JMJD2A Tudor inh 3% and G9a block 35µM*.
O=C(NCCCn1ccnc1)/C(=C/c1ccco1)NC(=O)c1ccccc1 was read as PLK1 PBD inh -4%, HP1b binding inh 43% and JMJD2A Tudor inh -16%.
Screening Cc1ccc(S(=O)(=O)NNC(=S)NCC2CCCO2)cc1 (stereo unspecified) returned BAZ2B block -15%, Sfp PPTase inh -15%, PLK1 PBD inh -2%, HP1b binding inh -16%, JMJD2A Tudor inh -14% and G9a block 25µM*.
For CCCS(=O)(=O)c1c(S(=O)(=O)CCC)c2cc(C(C)(C)C)ccn2c1C(=O)c1ccc(C)cc1 the results were BAZ2B block -25%, HP1b binding inh 3%, JMJD2A Tudor inh -25% and G9a block inconclusive.
`Nc1ncnc2c1ncn2[C@@H]1O[C@H](COP(=O)(O)OP(=O)(O)O)[C@@H](O)[C@H]1O` gave Sfp PPTase inh 50µM*! and G9a block 35%[59 µM].
For CC(C)(C)c1ccc2c(c1)C(=O)c1ccccc1C2=O the results were BAZ2B block 32µM*, Sfp PPTase inh -13%, PLK1 PBD inh 2%, HP1b binding inh inconclusive, JMJD2A Tudor inh 45µM* and G9a block 35µM*.
For O=C(/C=C/c1ccc(Cl)cc1Cl)N1CCN(c2ccc([N+](=O)[O-])c(N3CCOCC3)c2)CC1 the results were BAZ2B block inconclusive, Sfp PPTase inh -2%, PLK1 PBD inh -3%, HP1b binding inh 1%, JMJD2A Tudor inh -34% and G9a block inconclusive.
Screening COc1ccccc1-c1cc2nc(-c3ccccc3)cc(N3CCN(C(=O)c4ccco4)CC3)n2n1 returned PLK1 PBD inh -13%.
For CCOc1cc(/C=C2/C(=O)ON=C2C)ccc1O the results were BAZ2B block -38%, Sfp PPTase inh -19%, PLK1 PBD inh -4%, HP1b binding inh 4%, JMJD2A Tudor inh -4% and G9a block 50µM*.
For COc1ccc(O[C@H]2C=C[C@@H](c3ccccc3)O[C@H]2COC(=O)CC/C(C)=N\O[C@@H](C)c2cn([C@H]3COC[C@H]3O)nn2)cc1 the results were Sfp PPTase inh -8%.
Screening Cc1ccc(C(=O)CNc2ccc(Cl)cc2)cc1 returned BAZ2B block inconclusive, Sfp PPTase inh -3%, PLK1 PBD inh -12%, HP1b binding inh 17%, JMJD2A Tudor inh -23% and G9a block inconclusive.
`CN1CCc2c(sc(N)c2C(=O)O)C1` gave BAZ2B block -17%, Sfp PPTase inh 28µM*, PLK1 PBD inh inconclusive, HP1b binding inh -13%, JMJD2A Tudor inh -12%[11.4 µM] and G9a block 28µM*.
CC(=O)N1c2ccc(S(=O)(=O)NCC3CCC(C(=O)N4CCCC(C)C4)CC3)cc2CC1C (stereo unspecified) was read as BAZ2B block -32%, Sfp PPTase inh 21%, PLK1 PBD inh 21µM*, HP1b binding inh 9%, JMJD2A Tudor inh inconclusive and G9a block 62%.
`CCCC[C@@H]1C[C@H]1C(NC(=O)Cc1ccccc1)c1ccc(-c2ccccc2)cc1` (stereo partly specified) gave Sfp PPTase inh 18%.
`FC(F)(F)c1ccccc1CNCc1ccc2c(c1)OCO2` gave BAZ2B block inconclusive, Sfp PPTase inh -19%, PLK1 PBD inh -10%, HP1b binding inh inconclusive, JMJD2A Tudor inh 20µM* and G9a block -63%.
O=C(O)/C=C/c1ccccc1 was read as Sfp PPTase inh 28% and G9a block 25%[59 µM].
COc1ccccc1/C=C/C=N/n1c(-c2ccncc2)n[nH]c1=S was read as BAZ2B block inconclusive, Sfp PPTase inh 2%, PLK1 PBD inh -8%, HP1b binding inh -16%, JMJD2A Tudor inh 10µM* and G9a block 1.3µM*.
